Here are results for six compounds from PubChem BioAssay.

Activity calls are given as the source filed them.

The target in test [1] is Albumin (Bos taurus) (UniProt P02769). The experiment in a line: bovine serum albumin binders on microarray, profiling panel, artefact control for SMM control protein annotation, biochemical, small-molecule microarray, Alexa647 label, 635/667 nm fluorescence (AID 1118).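 Further: score merges 667 nm emission intensity and signal-to-noise per printed compound spot.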 The conditions noted are these: BSA-A647 binding, fluorescence 635 nm, higher = more signal.
Test [2] in a line: small-molecule microarray binders of probe aXIP, primary screen, biochemical, NeuroSMM set, 635/667 nm fluorescence (AID 1119).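 Further: probe is the protein aXip251-270 applied at 1 µg/mL to compound-printed slides; binding of probe to printed compounds measured as 667 nm fluorescence plus signal to noise.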 The conditions noted are these: higher = more signal, called active from +8 up or from −8 down.
A short description of test [3]: small-molecule binders of probe aNOTCH3, primary screen, biochemical, small-molecule microarray, 635/667 nm fluorescence (AID 1120).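 Further: probe is a biotin-tagged antibody raised against NOTCH3 rather than NOTCH3 protein; score merges spot fluorescence near 667 nm with spot signal to noise.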 To be noted: higher = more signal.
Test [4] can be described thus: small-molecule binders of probe aNOTCH2, primary screen, biochemical, small-molecule microarray, 635/667 nm fluorescence (AID 1121).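 Further: score merges feature fluorescence read at 667 nm with its signal to noise.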 The conditions noted are these: higher = more signal.
Test [5] deals with Carbonic anhydrase 2 (Homo sapiens) (UniProt P00918). The experiment in a line: CAII small-molecule binders, profiling panel, biochemical, small-molecule microarray, Alexa647-labelled CAII (AID 1122). The conditions noted are these: CAII-A647 binding fluorescence, higher = more signal.
The nature of test [6]: COS7 lysate on small-molecule microarray, probe aHis, 635 nm (AID 1123).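 Further: z-score combines 667nm fluorescence intensity with signal-to-noise per printed compound spot.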 To be noted: COS7 cell lysate, fluorescence, higher = more signal.
Test [7] in a line: compound binding in COS7 lysate, probe aLAP1, primary screen, cell lysate, small-molecule microarray (AID 1124).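 Further: lysate comes from COS7 cells expressing LAP1 and is applied at 0.3 µg/mL; score merges spot fluorescence near 667 nm with signal-to-noise over triplicate slides.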 The conditions noted are these: probe aLAP1, fluorescence, higher = more signal.
Test [8] concerns Sam68 (KHDRBS1). The experiment in a line: Sam68 small-molecule binders, primary screen, biochemical, small-molecule microarray, 635 nm fluorescence (AID 1125).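 Further: score merges 667 nm channel intensity with signal to noise over triplicate slides.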 The conditions noted are these: small-molecule microarray binding, higher = more signal.
For test [9], the system named is Chordin-like protein 2 (CHRDL2). Put plainly: CHRDL2 small-molecule binders, primary screen, biochemical, small-molecule microarray, 635 nm fluorescence (AID 1126).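 Further: printed compound slides probed with Chrdl2 protein at 4 µg/mL for 1 h at 4 C; score merges 667 nm emission intensity with signal to noise over three replicate slides.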 The conditions noted are these: small-molecule microarray binding, fluorescence 635 nm; higher = more signal.
For test [10], the target named is Concanavalin-A (Canavalia ensiformis) (UniProt P02866). Put plainly: ConA small-molecule binders, primary screen, artefact control for SMM control protein annotation, biochemical, small-molecule microarray, Alexa647 label, 635 nm (AID 1127).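 Further: z combines 667 nm emission intensity with signal-to-noise across three replicate slides.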 To be noted: ConA-A647 binding fluorescence, higher = more signal.
Test [11] in a line: anti-His antibody binders, primary screen, artefact control for SMM control protein annotation, biochemical, small-molecule microarray, 635 nm fluorescence (AID 1128).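 Further: score merges feature fluorescence with signal-to-noise for each printed compound spot.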 The conditions noted are these: anti-His Alexa647 antibody binding, higher = more signal.
For test [12], the system named is Human papillomavirus type 1a E7 protein (residues 1-88). The experiment in a line: HPV1a E7 small-molecule binders, primary screen, biochemical, small-molecule microarray, residues 1-88, 635 nm (AID 1129). The conditions noted are these: small-molecule microarray binding, fluorescence 635 nm; higher = more signal.
In test [13] the target is Focal adhesion kinase 1 (Homo sapiens) (UniProt Q05397). The experiment in a line: small-molecule microarray binders of FAK, primary screen, biochemical, 635/667 nm fluorescence, BSA, DTT (AID 1130).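 Further: composite of spot emission at 667 nm and signal to noise over triplicate slides.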 To be noted: PTK2 binding, 635 nm fluorescence, higher = more signal.
Test [14] deals with Fibrinogen (Alexa647-labelled). Put plainly: fibrinogen binders on compound microarrays, profiling panel, artefact control for SMM control-protein annotation, biochemical, small-molecule microarray, 635/667 nm fluorescence (AID 1131).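 Further: z-score merges 667 nm fluorescence with per-spot signal-to-noise over triplicate slides.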 To be noted: fibrinogen-A647 binding fluorescence, higher = more signal.
The target of test [15] is Follistatin (Homo sapiens) (UniProt P19883). The experiment in a line: follistatin binders on small-molecule microarrays, primary screen, biochemical, small-molecule microarray, 635/667 nm fluorescence (AID 1132). To be noted: FST binding, 635 nm fluorescence, higher = more signal.
For test [16], the target named is Fibroblast growth factor 2 (Homo sapiens) (UniProt P09038). The experiment in a line: FGF2 binders on small-molecule microarrays, primary screen, biochemical, small-molecule microarray, 635/667 nm fluorescence (AID 1133). The conditions noted are these: small-molecule microarray binding, FGF2, fluorescence 635/667; higher = more signal.
Test [17] is described as follows: mitochondrial membrane potential change in A549 cells, profiling panel, cell-based, JC-1 fluorescence, basal, 24 h, 100 nL (AID 1138).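 Further: A549 lung adenocarcinoma cells under basal conditions with no added stimulus; test concentration not given here.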 The conditions noted are these: higher = more signal.
Test [18] relates to Lefty1. Put plainly: Lefty1 binders on small-molecule microarrays, primary screen, biochemical, small-molecule microarray, 635/667 nm fluorescence (AID 1139). To be noted: small-molecule microarray binding, fluorescence 635/667; higher = more signal.
The subject of test [19] is wheat germ agglutinin (Triticum aestivum), Alexa647-labelled. The experiment in a line: wheat germ agglutinin binders on compound microarrays, profiling panel, artefact control for SMM control-protein annotation, biochemical, small-molecule microarray, 635/667 nm fluorescence (AID 1140).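 Further: score merges 667 nm feature emission with signal to noise over triplicate slides.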 To be noted: WGA-A647 binding, 635 nm fluorescence, higher = more signal.
In test [20] the target is Luciferin 4-monooxygenase (Photinus pyralis) (UniProt P08659). Put plainly: firefly luciferase enzyme inhibitors, primary screen, biochemical, luminescence, purified enzyme, 2006 set (AID 1141).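 Further: cell-free assay with purified firefly luciferase at 100 ng per well in PBS; test concentration not given here.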 To be noted: SteadyGlo luminescence, 30 min, higher = more signal, called active from +8 up or from −8 down.
Chain of Luciferin 4-monooxygenase (Photinus pyralis) (P08659 whole entry, looked up): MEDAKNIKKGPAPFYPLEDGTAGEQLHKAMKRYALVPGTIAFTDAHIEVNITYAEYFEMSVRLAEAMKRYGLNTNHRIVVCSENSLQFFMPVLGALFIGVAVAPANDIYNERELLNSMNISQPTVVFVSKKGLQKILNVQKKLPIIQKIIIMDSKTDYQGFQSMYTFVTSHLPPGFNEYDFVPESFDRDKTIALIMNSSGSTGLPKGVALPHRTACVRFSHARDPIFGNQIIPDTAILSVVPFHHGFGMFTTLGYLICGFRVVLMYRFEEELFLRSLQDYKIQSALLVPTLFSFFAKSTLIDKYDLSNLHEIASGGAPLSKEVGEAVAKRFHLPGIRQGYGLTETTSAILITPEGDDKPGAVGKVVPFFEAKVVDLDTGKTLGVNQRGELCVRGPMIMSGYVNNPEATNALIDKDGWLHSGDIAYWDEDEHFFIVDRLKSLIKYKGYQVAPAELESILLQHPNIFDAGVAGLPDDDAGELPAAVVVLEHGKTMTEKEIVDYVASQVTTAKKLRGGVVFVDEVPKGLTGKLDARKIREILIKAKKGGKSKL

Chain of Albumin (Bos taurus) (P02769 whole entry, looked up): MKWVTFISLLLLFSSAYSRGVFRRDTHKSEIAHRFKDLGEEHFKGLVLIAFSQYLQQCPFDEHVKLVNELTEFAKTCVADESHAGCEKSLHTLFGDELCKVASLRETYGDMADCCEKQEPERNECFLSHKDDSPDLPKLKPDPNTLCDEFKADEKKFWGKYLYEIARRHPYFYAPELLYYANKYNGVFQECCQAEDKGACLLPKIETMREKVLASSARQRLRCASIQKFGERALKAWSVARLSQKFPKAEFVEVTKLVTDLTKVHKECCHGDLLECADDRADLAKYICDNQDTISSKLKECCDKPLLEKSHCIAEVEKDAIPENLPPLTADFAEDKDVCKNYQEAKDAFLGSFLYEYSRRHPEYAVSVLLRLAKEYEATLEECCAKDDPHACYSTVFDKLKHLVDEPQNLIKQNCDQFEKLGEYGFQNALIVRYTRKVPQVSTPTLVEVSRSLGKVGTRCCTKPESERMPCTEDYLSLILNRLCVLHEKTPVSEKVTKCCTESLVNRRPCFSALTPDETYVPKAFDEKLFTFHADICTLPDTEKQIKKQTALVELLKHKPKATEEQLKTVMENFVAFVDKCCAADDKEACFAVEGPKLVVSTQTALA
Chain of Focal adhesion kinase 1 (Homo sapiens) (Q05397 whole entry, looked up): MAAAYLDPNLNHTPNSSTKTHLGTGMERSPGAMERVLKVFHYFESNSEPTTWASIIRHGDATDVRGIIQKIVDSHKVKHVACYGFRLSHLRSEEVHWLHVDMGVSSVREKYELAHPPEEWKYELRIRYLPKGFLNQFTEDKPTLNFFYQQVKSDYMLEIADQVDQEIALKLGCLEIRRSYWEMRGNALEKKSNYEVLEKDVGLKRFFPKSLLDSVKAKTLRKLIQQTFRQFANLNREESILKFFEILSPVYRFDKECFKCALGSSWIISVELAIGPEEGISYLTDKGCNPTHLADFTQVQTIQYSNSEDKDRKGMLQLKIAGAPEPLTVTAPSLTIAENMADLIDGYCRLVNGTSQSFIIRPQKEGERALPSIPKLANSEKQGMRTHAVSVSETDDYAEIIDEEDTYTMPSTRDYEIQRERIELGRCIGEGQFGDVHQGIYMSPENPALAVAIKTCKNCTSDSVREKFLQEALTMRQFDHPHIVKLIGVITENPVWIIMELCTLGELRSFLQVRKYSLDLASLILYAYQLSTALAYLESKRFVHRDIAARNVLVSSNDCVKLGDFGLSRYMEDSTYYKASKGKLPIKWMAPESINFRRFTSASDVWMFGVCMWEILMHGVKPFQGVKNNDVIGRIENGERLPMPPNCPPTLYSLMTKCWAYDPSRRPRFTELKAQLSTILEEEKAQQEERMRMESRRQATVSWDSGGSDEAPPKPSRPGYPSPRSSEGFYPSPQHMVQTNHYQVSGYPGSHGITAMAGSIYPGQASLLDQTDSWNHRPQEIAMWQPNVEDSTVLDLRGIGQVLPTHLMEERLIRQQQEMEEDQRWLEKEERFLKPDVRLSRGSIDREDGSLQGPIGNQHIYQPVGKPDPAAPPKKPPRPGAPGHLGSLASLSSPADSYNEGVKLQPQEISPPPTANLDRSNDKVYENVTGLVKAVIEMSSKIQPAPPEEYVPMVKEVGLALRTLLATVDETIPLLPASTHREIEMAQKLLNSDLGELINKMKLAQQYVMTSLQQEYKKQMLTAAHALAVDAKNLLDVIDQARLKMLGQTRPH
Chain of Fibroblast growth factor 2 (Homo sapiens) (P09038 whole entry, looked up): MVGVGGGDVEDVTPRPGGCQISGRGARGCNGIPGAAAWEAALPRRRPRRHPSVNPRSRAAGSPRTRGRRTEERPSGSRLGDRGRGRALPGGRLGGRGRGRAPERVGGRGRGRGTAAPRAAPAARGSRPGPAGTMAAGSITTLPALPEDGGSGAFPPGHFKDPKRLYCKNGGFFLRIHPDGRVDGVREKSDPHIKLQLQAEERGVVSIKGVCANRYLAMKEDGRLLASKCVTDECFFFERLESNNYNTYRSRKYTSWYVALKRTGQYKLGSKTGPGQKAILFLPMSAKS
Chain of Follistatin (Homo sapiens) (P19883 whole entry, looked up): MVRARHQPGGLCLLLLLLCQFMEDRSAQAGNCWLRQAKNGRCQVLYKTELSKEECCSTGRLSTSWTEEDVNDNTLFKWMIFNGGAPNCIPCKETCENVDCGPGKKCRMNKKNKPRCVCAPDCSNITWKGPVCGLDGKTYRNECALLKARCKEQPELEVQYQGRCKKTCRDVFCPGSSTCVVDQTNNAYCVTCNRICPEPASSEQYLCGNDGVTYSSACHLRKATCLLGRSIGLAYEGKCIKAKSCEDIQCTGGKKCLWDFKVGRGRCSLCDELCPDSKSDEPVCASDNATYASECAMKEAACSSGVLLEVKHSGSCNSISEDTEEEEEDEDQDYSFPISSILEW
Chain of Concanavalin-A (Canavalia ensiformis) (P02866 whole entry, looked up): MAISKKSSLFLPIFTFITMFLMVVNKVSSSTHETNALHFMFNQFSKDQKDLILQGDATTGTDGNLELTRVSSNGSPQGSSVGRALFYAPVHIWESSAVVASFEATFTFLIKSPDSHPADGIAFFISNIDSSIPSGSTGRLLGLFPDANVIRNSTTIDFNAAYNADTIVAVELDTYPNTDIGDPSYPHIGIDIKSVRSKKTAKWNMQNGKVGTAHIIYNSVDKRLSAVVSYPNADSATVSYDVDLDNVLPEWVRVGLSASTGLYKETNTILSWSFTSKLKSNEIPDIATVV

With `CC1=C[C@@]2(CO)C(=O)[C@]3(CO3)[C@@H]1[C@H]1[C@]2(C)C=C(CO)C(=O)[C@]12CO2`, the composite z-score in [1] is -0.123; in [3], 0.112; in [4] it was -0.0795; in [5] it was 0.497; in test [6] it was -0.255; in [7], -0.274. The composite z-score in [8] is 0.369; in [9] it was 0.397; in test [10], 0.301; in test [11] it was 0.0455; in [12], -0.0634; in [13] it was 0.206. In addition, the composite z-score is -0.403 in [14]; 0.443 in test [15]; 0.165 in test [16]; 0.381 in [18]; 0.207 in test [19]. In [2], the composite Z-score is 0.817 (inactive). Also, the z-score was 0.173 in [17] and 0.538 (inactive) in test [20].
Consider `CC(C)(C)OC(=O)CC[C@]1(C(=O)NCc2ccccc2)N=C(c2ccc(OCCCO)cc2)O[C@H]1c1ccccc1CN=[N+]=[N-]`, for which the composite z-score in test [1] is 0.75; in test [3] it was 0.526; in test [4], -0.127; in test [5], 0.68; in test [6] it was 2.45; in test [7] it was 0.583. Besides, the composite z-score in test [8] was 1.3; in test [9], -0.0873; in [10] it was 0.769; in test [11] it was 2; in test [12], 1.23; in test [13], -0.221. For the same compound, the composite z-score was found to be 0.985 in test [14]; 1.48 in test [15]; 1.75 in test [16]; 1.33 in test [18]; 0.571 in [19]. Further, the composite Z-score in [2] was -1 (inactive). The z-score in test [17] is 2.45; in test [20], -2.11 (inactive).
Turning to `O=C1OCC=C[C@H]2OC34C=CCN(Cc5ccccc5)C(=O)[C@H]3N(CCCCCCO)C(=O)[C@@H]4[C@@H]12` (stereo not given in full), the composite z-score in [1] is 0.4; in test [3] it was -0.302; in test [4] it was -0.162; in [5], 0.914; in test [6], 0.0976; in test [7], 1.31. Further, the composite z-score in [8] was -0.398; in [9], -0.694; in test [10], -0.159; in test [11] it was 1.29; in test [12], -0.0134; in test [13], 0.879. For the same compound, the composite z-score in test [14] is -1.25; in [15] it was -0.562; in [16], -0.292; in [18], -0.128; in [19], 0.206. For the same compound, in test [2], the composite Z-score is 0.604 (inactive). For the same compound, the results for the z-score in test [17] and in test [20] were 0.0814 and -3.54 (inactive), respectively.
On to `CO[C@]12C=C(Br)[C@@H](C[C@@H]1c1cccc(C)c1)[C@@]1(CO1)C2=O`, for which the composite z-score in test [1] is 0.223; in test [3], -0.0311; in [4], -0.132; in test [5], 0.354; in [6] it was 0.288; in test [7], -0.071. Further, the composite z-score in test [8] was 0.189; in test [9], 0.306; in test [10], 0.123; in [11] it was 0.177; in test [12], -0.322; in test [13] it was -0.129. The composite z-score is -0.407 in test [14]; 0.415 in test [15]; 0.391 in [16]; 0.802 in test [18]; -0.0489 in test [19]. For the same compound, in test [2], the composite Z-score was 0.379 (inactive). In addition, the results for the z-score in test [17] and in test [20] were -0.645 and 1.02 (inactive), respectively.
As for `C=C(C(=O)CC[C@@H](OC(C)=O)c1ccc(CO)o1)C(C)C`, the composite z-score in test [1] is -0.307; in test [3], 0.706; in test [4], -0.0911; in test [5] it was 0.846; in [6], 0.445; in test [7], 0.119. Also, the composite z-score in test [8] was 0.285; in test [9] it was 0.8; in test [10], 0.771; in test [11], 0.922; in test [12], -0.218; in [13], -0.26. Also, the composite z-score in [14] was 0.454; in test [15] it was 1.33; in test [16], 1.49; in [18] it was 1.59; in [19] it was -0.0963. Moreover, the composite Z-score in [2] was 1.58 (inactive). The z-score in test [17] was -0.246; in [20], -1.76 (inactive).
Regarding `NC(=O)NCC#Cc1ccc2c(c1)[C@]1(C(=O)N2)[C@H](C(=O)NC[C@H](O)c2ccccc2)[C@H]2C(=O)O[C@H](c3ccccc3)[C@H](c3ccccc3)N2[C@@H]1c1ccc(OCCO)cc1`, the composite z-score is -0.397 in [1]; 0.233 in test [3]; -0.0449 in [4]; 0.377 in test [5]; 0.791 in test [6]; 0.587 in test [7]. In addition, the composite z-score in test [8] is 1.01; in test [9], -0.0806; in test [10], 0.798; in test [11], -0.0888; in test [12], 1.05; in test [13], -0.0193. In addition, the composite z-score in test [14] was 0.829; in [15] it was 1.29; in [16], 0.177; in [18] it was -0.0126; in test [19] it was 0.915. The composite Z-score in test [2] was 0.491 (inactive). Also, the results for the z-score in test [17] and in [20] were -0.303 and -1.9 (inactive), respectively.
